Bioassay records deposited in PubChem by The Scripps Research Institute Molecular Screening Center.
The sample as a whole holds a higher share of hits than the screen did.
TTR transcr act: TTR transcription activation, primary screen; SH-SY5Y TTR promoter Gaussia luciferase, luminescence; 100% = recombinant luciferase protein wells; activation, % at 16.7 µM; 1.3% of 92,000 active;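 active = activation above the mean of all tested compounds plus 3 SD, cut at about 9.5% in these data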;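 note: cells exposed to compounds for one day before reading; 0% = median of all test compound wells on the plate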
TTR inh HuH7: decreases TTR transcription in HuH7 cells in activator counter-screen | 4% of 1,100 active | shares compounds with TTR transcr act | HuH7 TTR promoter-Gaussia luciferase reporter, luminescence | inhibition, % at 16.7 µM | AID 1117279;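 active = average inhibition above the solvent-only control wells' mean plus 3 SD, cut at about 15% in these data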;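 note: 0% = cells with DMSO only and 100% = cells with inhibitor control FD; inhibitors lower well luminescence so higher value means more inhibition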
TTR up confirm: confirmation of human transthyretin transcription activators. SHSY5Y TTR promoter Gaussia luciferase, luminescence; 100% = purified Lucia enzyme wells, no cells. 1,100 tested, under 10 active. activation, % at 16.7 µM. shares compounds with TTR transcr act;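 active = mean activation above a set limit taken from the earlier primary screen, cut at about 11% in these data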;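 note: 0% = DMSO-treated cells and 100% = recombinant Lucia luciferase without cells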
Numbers without * were called inactive.

Screening COc1ccccc1NC(=O)c1cc(-c2ccc(OC)c(OC)c2)nc2ccccc12 returned TTR transcr act -2.
For Cn1nc(C(=O)N2CCc3ccccc32)c2ccccc2c1=O the results were TTR transcr act -1.
COc1cccc(OCc2cc(C(=O)N3CCN(c4ccccc4O)CC3)no2)c1 was read as TTR transcr act 11*, TTR inh HuH7 4 and TTR up confirm 1.
`O=C(CNC(=O)c1ccc(C(F)(F)F)cc1)NC1CC1` gave TTR transcr act 1.
O=C(COC(=O)c1ccc(O)cc1O)Nc1ccc2ccccc2c1 was read as TTR transcr act 21*, TTR inh HuH7 -23 and TTR up confirm 1.
Cc1cc(C)n(C(C)CC(=O)N2CCc3ccccc32)n1 (centres undefined) was read as TTR transcr act 1.
For Cc1ccc(-c2c3c(nc4sc(C(N)=O)c(N)c24)CCCC3)o1 the results were TTR transcr act -1.
For CCOC(=O)c1ccc(N=Nc2c(C)[nH]n(-c3ccccc3)c2=O)cc1 the results were TTR transcr act 0.
For CC(=O)Nc1ccc(NC(=O)Nc2ccc3c(c2)N(C)C(=O)CS3)cc1 the results were TTR transcr act 10*, TTR inh HuH7 3 and TTR up confirm -1.
`O=C(NC(CC1CCCCC1)C(=O)O)c1ccccc1` (centres undefined) gave TTR transcr act 15*, TTR inh HuH7 -7 and TTR up confirm 0.
For CC(C)NC(=O)C1(N2C(=O)c3ccccc3C2=O)CCCC1 the results were TTR transcr act -1.
C=CCN(C(=O)[C@@H](CCCC)[C@@H](O)c1ccc(C(C)=O)cc1)c1ccccc1 was read as TTR transcr act 4.
CC(C)(C)C1CCC(=NOC(=O)c2ccc(F)cc2)CC1 (centres undefined) was read as TTR transcr act -2.
`COc1ccc(C(Nc2ccccn2)c2c(NC(=O)c3ccco3)sc(C)c2C)cc1OC` (centres undefined) gave TTR transcr act 7.
For O=C(O)c1cc(Br)ccc1NS(=O)(=O)c1cccc2nsnc12 the results were TTR transcr act 1.
Cc1ccc(CN2CCCCC(NC(=O)c3ccccc3)C2=O)cc1 (centres undefined) was read as TTR transcr act 0.
O=C(CNC(=O)c1[nH]cnc1C(=O)N[C@@H](Cc1ccccc1)C(=O)OCc1ccccc1)OCc1ccccc1 was read as TTR transcr act 5.
COc1ccc(OC2C(=O)N(Cc3ccc4c(c3)OCO4)C2c2sccc2C)cc1 (centres undefined) was read as TTR transcr act -3.
CCC(C)NCCCCOc1cc(C)cc(C(C)C)c1 (centres undefined) was read as TTR transcr act -2.
Screening COc1ccc(/C=C(/NC(=O)c2ccccc2)C(=O)N2CCCC2)cc1 returned TTR transcr act -1.
Screening COc1ccc2oc(=O)c(C(=O)NCc3ccco3)cc2c1 returned TTR transcr act 0.
COc1cccc(-c2nc(CS(=O)(=O)CC(=O)Nc3cc(F)ccc3F)c(C)o2)c1 was read as TTR transcr act -1.
For O=C(CCC1=NS(=O)(=O)c2ccccc2N1)NC1CCCCCCC1 the results were TTR transcr act -1.
O=C(OCc1cn(Cc2ccc(C(F)(F)F)cc2)nn1)N1CCCC1 was read as TTR transcr act -1.
`CCCC1CCC2(CCCN2CCOC(=O)Nc2ccc(F)cc2)CC1` (centres undefined) gave TTR transcr act -2.
CCC1CCCCN1S(=O)(=O)c1ccc(NC(=O)C2CCCO2)cc1 (centres undefined) was read as TTR transcr act 3.
For O=C1C(C23CC4CC(CC(C4)C2)C3)C(=O)N(c2ccccc2)N1c1ccccc1 the results were TTR transcr act 51*, TTR inh HuH7 2 and TTR up confirm 0.
Cc1cccc(C(=O)c2ccccc2C(=O)O)c1 was read as TTR transcr act 11*, TTR inh HuH7 -7 and TTR up confirm 1.
For CC(C)C[C@H]1CNC(=O)C(=O)N1C[C@H]1CCCN1C[C@H](CC(C)C)N1C[C@H](Cc2ccccc2)N(CCc2ccccc2)C(=O)C1=O the results were TTR transcr act 8.
Screening CC(=O)N1c2ccccc2NC2=C(C(=O)CCC2)C1c1cccnc1 (centres undefined) returned TTR transcr act -1.
For C[C@H]1CN([C@@H](C)CO)C(=O)Cc2cc(NC(=O)Nc3ccccc3)ccc2O[C@H]1CN(C)Cc1ccccc1 the results were TTR transcr act -3.
N#Cc1cccc(NC(=O)CCn2ccnc2)c1 was read as TTR transcr act 2.
Screening Cc1ccc([C@H]2C(C(=O)O)=CC[C@@H](c3ccc(Cl)cc3)N2S(=O)(=O)c2ccc(C)cc2)cc1 returned TTR transcr act -3.
Screening O=C(CCCCC(=O)OCC1COCO1)OCC1COCO1 (centres undefined) returned TTR transcr act 10*, TTR inh HuH7 -2 and TTR up confirm 0.
For CC1Cc2ccccc2N1C(=O)COc1ccc2c(c1)OCO2 (centres undefined) the results were TTR transcr act -2.
Screening Clc1cccc(Nc2nc(N3CCOCC3)nc(N3CCOCC3)n2)c1 returned TTR transcr act 2.
Screening COCC(=O)N(C)c1nnc(-c2cnc(C)cn2)s1 returned TTR transcr act 9.7*, TTR inh HuH7 -8 and TTR up confirm -1.
For Cc1ccc(C(=O)Nc2ccc(OCc3ccccc3)cc2)s1 the results were TTR transcr act 0.
`CC(C)(C)c1ccc2c(c1)OC(C(=O)N/N=C/c1ccc[nH]1)CO2` (centres undefined) gave TTR transcr act 3.
For C[C@H](CO)N1C[C@H](C)[C@@H](CN(C)S(=O)(=O)c2ccccc2)OCc2cn(nn2)CCCC1=O the results were TTR transcr act -2.
Screening COc1ccc2[nH]c3c(c2c1)CCN[C@]31C(=O)N(Cc2cn(Cc3ccccc3)nn2)c2ccc(F)cc21 returned TTR transcr act -1.
For Cc1cccn2c(=O)c(C=O)c(N3CCSCC3)nc12 the results were TTR transcr act -1.
`COc1ccc(NC(=S)N2CCC(NC(=O)c3ccco3)CC2)cc1` gave TTR transcr act 3.
`Cc1nn2c3ccccc3n(CCN3CCCCC3)c2nc1=O` gave TTR transcr act 11*, TTR inh HuH7 -9 and TTR up confirm -1.
Cc1nn(C)c(C)c1/C=C(\C#N)S(=O)(=O)c1ccc(F)cc1 was read as TTR transcr act -1.
Cc1ccccc1OCCn1c(=S)[nH]c2ccccc21 was read as TTR transcr act -1.
`COc1ccc(OC)c(NC(=O)CSc2nnc(-c3cnccn3)n2C)c1` gave TTR transcr act 1.
For O=C(NNS(=O)(=O)c1ccc(F)cc1F)c1csc(-c2cccnc2)n1 the results were TTR transcr act 19*, TTR inh HuH7 -13 and TTR up confirm 0.
